Screening results from PubChem BioAssay.
Sampled rows, rich in hits. Any-hit rate of the full collection: about 6.6%.
GRIN3A LBD mod – binders of NR3A ligand-binding domain, primary screen, biophysical, differential scanning fluorimetry, uHTS; 340,000 compounds, 2.5% hits; Tm shift relative to glycine control, % at 25 µM; NR3A LBD differential scanning fluorimetry, Tm shift; 0% = protein alone, 100% = glycine-bound protein;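 active = melting temperature shift of at least 10% of the positive control shift, at one fixed dose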
Beta apoptosis – inhibitors of cytokine-induced beta cell apoptosis, primary screen, luminescence | INS-1E cytokine-induced death, ATP luminescence, 48 h; percent of positive-control rescue, neutral wells zero | protection from apoptosis, % (concentration not given with the values) | 300,000 compounds, 0.8% hits;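 active = Every replicate reaches about 75%, or at least half do and their mean reaches it too, limit read from the data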;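 note: 0% = cytokine-treated negative control wells and 100% = positive control rescue; higher means more ATP so stronger rescue from cytokine killing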
CSC inhib – cancer stem cell viability inhibitors, primary screen, luminescence. cancer stem cell-like cells viability. inhibition, % at 7.5 µM. 300,000 compounds, 1.1% hits. AID 2717, 2010; in the data active = inhibition above about 75%; tested in HMLE shEcad cells
Mdm2 MdmX PPI – inhibitors of human Mdm2-MdmX association, primary screen, cell-based, luminescence, split luciferase, SaOS-2, uHTS; Protein Mdm4 (Homo sapiens) + E3 ubiquitin-protein ligase Mdm2 (Homo sapiens), …; 330,000 compounds, 3% hits; inhibition, % at 8 µM; SaOS-2 split-luciferase Mdm2/MdmX complementation;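 active = inhibition of at least 50% at 8 µM in the primary screen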
MPTP block – mitochondrial permeability transition pore inhibitors, primary screen, biochemical, isolated mouse mitochondria, absorbance; Ca2+ swelling absorbance, 30 min; inhibition, % at 10 µM; 360,000 compounds, 1.4% hits; AID 602449, 2012;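 active = inhibition of 50% or more, scaled per plate between neutral and stimulator controls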;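 note: 0% = DMSO wells given calcium and 100% = 1 mM EGTA wells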
Gli-Sufu antag – Gli-Sufu pathway antagonists, primary screen, luciferase luminescence, Sufu-KO-LIGHT cells, uHTS | inhibition, % at 5 µM | 340,000 compounds, 0.74% hits | Sufu-KO-LIGHT fibroblasts, Gli luciferase reporter luminescence;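 active = inhibition above about 55%, limit read from the data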;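 note: 0% = DMSO-treated cells and 100% = wells with medium but no cells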
* = called active by the depositor; / = not tested or not shown.

SMILES	GRIN3A LBD mod	Beta apoptosis	CSC inhib	Mdm2 MdmX PPI	MPTP block	Gli-Sufu antag
CN(CCO)c1nc(N)c2c(N)nc3c(c2c1C#N)CC(=O)N3C1CCCC1	/	48	-14	-12	/	/
O/C(=C\c1ccc2ccccc2n1)c1ccc(O)cc1O	35*	1	34	-238	1	-76
CN1C2CCC1/C(=C/c1cccn1C)C(=O)/C2=C\c1cccn1C	-5	7	-4	2	5	4
O=C(Nc1ccc(Cl)c(Cl)c1)OCc1cnc(Cl)s1	12*	-9	42	30	9	-21
O=C(NC(=S)Nc1nc(-c2ccc(Br)cc2)cs1)c1ccco1	30*	3	-5	-14	2	3
Cn1c(N)c(C(=O)COC(=O)CC2CC3CCC2C3)c(=O)n(C)c1=O (stereo unspecified)	0	-5	-21	16	1	3
CCOc1cccc(NCc2cc3c(C(C)(C)C)nn(-c4ccccc4)c3[nH]c2=O)c1	4	-6	-3	30	4	-1
Cc1ccc(-c2csc(NC(=O)CSc3nc4ccccc4[nH]3)n2)cc1	20*	/	/	/	48	-34
Cn1c2ccccc2c(=O)c2ccc(-c3ccc4c(c3)OCO4)cc21	-1	0	54	-140	0	-19
Cc1cccc(OCc2nc3c4c(ncn3n2)-c2ccccc2CC42CCCC2)c1	2	-4	0	-2	5	4
CCCCC(=O)NC(c1ccc(OC)cc1)c1ccc2cccnc2c1O (stereo unspecified)	/	/	/	/	2	/
CCc1c(C)nc2cc(-c3cc(OC)cc(OC)c3)nn2c1N1CCCC1	-13	10	83*	29	5	13
O=C(NCc1cccnc1)c1ccc(NC(=O)c2ccc(Br)cc2)cc1	3	140*	85*	32	1	23
COc1ccc(Cn2c(O)c(C=Nc3ccc(O)cc3)c3ccccc3c2=O)cc1	23*	1	67	30	4	7
Nc1cccc(C(=O)OCC(=O)Nc2cccc3c2C(=O)c2ccccc2C3=O)c1	33*	15	44	-5	0	-28
CCOC(=O)c1ccccc1NC(=O)COC(=O)c1c(CC)noc1C	3	-2	-2	16	1	-2
COc1ccc(NC(=O)NNC(=O)c2ccc(-c3ccccc3)cc2)c(OC)c1	-1	-8	3	-22	0	-16
CCOC(=O)c1ccc(O)c(-n2cc3c(c2-c2ccccc2)c(=O)n(C)c(=O)n3C)c1	/	/	/	/	-2	/
CC1(C(=O)NCc2ccco2)Cc2c(-c3ccccc3)ccnc2O1 (stereo unspecified)	/	/	/	/	1	/
O=C(N/N=C/c1cccc(C(F)(F)F)c1)c1cc2c(s1)-c1ccccc1CC2	14*	-9	27	10	3	9
O=C(Cc1c(C(=O)O)[nH]c2ccc(Cl)cc12)Nc1ccc2c(c1)OCCO2	12*	-5	5	20	0	13
CC(=O)c1ccc(S(=O)(=O)Nc2cccc(-c3ccc4nncn4n3)c2)cc1	-1	1	4	21	2	-7
O=C(c1cc(-c2ccccc2Cl)nc2ccccc12)N1CCN(c2ccccn2)CC1	-2	98*	9	-22	-1	11
Cc1ccc(N2C(=O)C3C4CCC(O4)C3C2=O)c(OC(F)F)c1 (stereo unspecified)	0	-3	/	6	1	-8
Cc1cc(NC(=O)/C=C/c2ccccc2Cl)n(-c2nc3ccccc3[nH]2)n1	16*	38	37	-8	5	-62
SMILES	GRIN3A LBD mod	Beta apoptosis	CSC inhib	Mdm2 MdmX PPI	MPTP block	Gli-Sufu antag
Cc1ccc(NC(=O)CCS(=O)(=O)c2cc3[nH]c(=O)c(=O)[nH]c3cc2C)cc1	15*	-12	-10	-13	2	-14
CCc1cc(C(=O)Nc2cc(Cl)ccc2N2CCN(C)CC2)sc1C	11*	3	2	35	20	43
CN1CCC(=C2c3ccccc3C(O)c3ccccc32)CC1 (stereo unspecified)	1	/	/	3	0	35
COc1ccccc1Oc1cc(-n2nc(C)cc2C)ncn1	10*	-3	-11	6	5	1
COc1ccc(/C=N/NC(=O)c2cccc([N+](=O)[O-])c2)cc1OC	2	-3	-5	16	0	-15
O=[N+]([O-])c1ccccc1N(CC1CO1)S(=O)(=O)c1ccccc1 (stereo unspecified)	0	/	-6	-11	1	1
CC(C)(C)c1cc[n+](C2=C([O-])c3ccccc3C(=O)/C2=N\S(=O)(=O)c2cccs2)cc1	0	107*	66	50	3	4
Nc1nonc1C(=O)NCCNCc1ccccc1	1	1	17	-3	1	-1
COc1ccc(OC)c(-c2csc(NC(=O)COC(=O)C3CCC3)n2)c1	-2	0	/	-19	-1	3
CCc1nc2c(OCC3COc4ccccc4O3)cccn2c1N(C)C(=O)c1ccc(OC)cc1 (stereo unspecified)	/	/	/	/	-1	/
Cc1cc(C)nc(N2C(=O)CC(C(=O)O)NC2=NCCc2c[nH]c3ccccc23)n1 (stereo unspecified)	-1	1	-9	3	0	-5
COc1cc(C(=O)N2C[C@H]3CC[C@H]2C3)ccc1OC1CCN(C(C)=O)CC1	13*	0	-24	-13	3	-12
O=[N+]([O-])c1c(NCc2ccccc2)cc(N2CCc3ccccc3C2)c2nonc12	1	17	-3	10	4	39
CN1Cc2c(N3CCOCC3)nc3sc(C#N)c(N)c3c2CC1(C)C	0	8	4	4	-1	3
O=C(CN1C(=O)C(=O)N(Cc2ccccc2)C1=O)Nc1cc(Cl)cc(Cl)c1	26*	-3	13	37	23	-8
O=C1NC(Cc2ccc(O)cc2)c2nc3ccc(F)cc3c(=O)n2-c2cc3ccccc3cc21 (stereo unspecified)	/	/	/	/	0	/
CC(C)[C@@H](CO)N(C)S(=O)(=O)c1ccccc1Br	11*	/	/	17	0	1
COc1ccc(C(=O)Nc2cccc(C)c2)cc1	17*	5	22	-99	4	-117
CC(=O)c1ccc(NC(=O)C2CCN(S(=O)(=O)c3ccc4c(c3)N(C(C)=O)CCO4)CC2)cc1	19*	1	-4	-12	-3	-5
O=c1[nH]c(C2CCCN(S(=O)(=O)c3ccccc3)C2)nc2c1nnn2Cc1cccc(Cl)c1 (stereo unspecified)	-10	13	-1	21	3	-11
Cc1cc(C)cc(NC(=S)N=Nc2c(O)n(C)c3ccc(S(=O)(=O)N4CCOCC4)cc23)c1	-6	29	31	23	1	16
COc1ccccc1Oc1ccc2c(c1)C(=O)N(CC1CCCO1)C2=O (stereo unspecified)	12*	3	-17	11	3	-3
O=[N+]([O-])c1cc(C(F)(F)F)ccc1NCCc1c[nH]c2ccc(O)cc12	29*	-7	70	-23	3	-5
CCOc1ccccc1NC(=S)N1CCN(c2ccc(OC)cc2)CC1	10*	1	-15	20	-2	-8
